In PubChem BioAssay (NCI) one finds growth data, which are given here for 40 molecules.

The panel holds about 83,000 compounds, 20% with a hit somewhere; the sample as a whole holds those more often.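 In brief: 96-well plates, 48 h treatment, single concentration, percent growth endpoint.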 Calls of active or inactive are those of the source. How the source made its calls: active means growth percent below 10; inactive means the rest.

This experiment has as its system HL-60(TB) leukemia. In words: NCI-60 one-dose screen, 48 h (100 = growth as untreated, 0 = no growth, -100 = all killed). Particulars: 10 µM unless noted.
For the molecule `Cc1c(Nc2nnc(SCC(=O)Nc3sc4c(c3C#N)CCCC4)s2)c(=O)n(-c2ccccc2)n1C`, the growth is 108% (inactive).

For the molecule `CS(=O)(=O)c1nccc(-c2c(-c3cccc(OCc4ccc(Cl)c(C(F)(F)F)c4)c3)nc3sccn23)n1`, the growth is 12.5% (inactive).

For `CN1CCN(c2ccc(C(=O)/C=C/c3ccc(Cl)c(C(F)(F)F)c3)cc2)CC1`, the growth is -22.6% (active).

With `COc1ccccc1NC1=C(Cl)C(=O)c2nc(C)ccc2C1=O`, the growth is -48% (active).

As for `O=c1[nH]c2ccccc2cc1CSc1ccccc1Nc1nccc(-c2ccc(C(F)(F)F)cc2)n1`, the growth is 90% (inactive).

For the molecule `COc1cc(-c2nn(C(C)(C)C)cc2-c2ccnc(NCCCNS(=O)(=O)c3ccccc3)n2)ccc1Cl`, the growth was 103% (inactive).

Regarding `Cc1ccc2c(n1)C(=O)C(Cl)=C(Nc1cc(C(F)(F)F)cc(C(F)(F)F)c1)C2=O`, the growth was 40.7% (inactive).

Turning to `CC(O)c1cccc(/C(N)=N/C(N)=N/c2nc3ccccc3s2)c1` (stereo not given), the growth is 84.5% (inactive).

On to `COc1ccc(Cn2cc3c(c2-c2cc(OC)c(OC)c(OC)c2)CCCc2cnoc2-3)cc1`, for which the growth is -5.47% (active).

For the molecule `O=C(CCCCCCNC(=O)c1csc(Br)n1)NO`, the growth was 5.2% (active).

Consider `COc1cc2cc(Oc3ccc(NC(=O)Nc4ccc(F)c(C(F)(F)F)c4)cc3)c(C)nc2cc1OCCN(C)C`, for which the growth is 94.3% (inactive).

Consider `Cc1ccc2c(n1)C(=O)C(Cl)=C(Nc1ccc(C#N)cc1)C2=O`, for which the growth is 17.4% (inactive).

Take `COC(=O)C1CCCN(S(=O)(=O)/N=C2\NC(=O)NC2=C(Cl)Cl)C1` (stereo not given): the growth is 73.6% (inactive).

`CN1CCN(c2ccc(Nc3nc(NCCCNS(=O)(=O)c4ccc(Cl)cc4)c4sccc4n3)cc2)CC1`: the growth was -43.7% (active).

As for `C(=C(\C1=NCCN1)n1cnc2ccccc21)/c1ccc2ccccc2c1`, the growth was 50.5% (inactive).

With `Cn1c(SCC(=O)c2ccc(Br)cc2)nc2ccccc2c1=O`, the growth was 92.1% (inactive).

Regarding `CN1c2ccccc2Sc2cc(/C=N/Nc3ccnc4cc(Cl)ccc34)ccc21`, the growth was 77.1% (inactive).

As to `COc1ccc(-c2nc3cccc(O)c3c(=O)n2Cc2ccccc2)cc1COc1ccc(NC(C)=O)cc1`, the growth is 45.4% [3 µM] (inactive).

As for `COc1ccc2c(c1)Oc1nc(N)c(C#N)c(N)c1C2Sc1ccc(C)cc1` (stereo not given), the growth was -22.3% (active).

Consider `COC(=O)c1cccc(NC2=C(Cl)C(=O)C(C)=C(C)C2=O)c1`, for which the growth is 60.4% (inactive).

As to `COC(=O)c1ccc(NC2=C(Cl)C(=O)C(C)=C(C)C2=O)cc1`, the growth is 41.3% (inactive).

`CCCC(=O)NC(c1cccnc1)c1ccc2c(C)ccnc2c1O` (stereo not given): the growth was 6.67% (active).

As to `O=C(Nc1ccc(N=Cc2c(O)[nH]c3ccccc23)cc1)Nc1ccc(S(=O)(=O)Nc2ncccn2)cc1`, the growth is 117% (inactive).

With `CCCCCCNC(=O)Oc1ccc(/C(=C(/C)c2ccccc2)c2ccc(OCCN3CCCCCC3)cc2)cc1`, the growth is -39.6% (active).

As to `CN1CCN(c2nc(-c3cnc4ccccc4n3)cc3ccccc23)CC1`, the growth was -36.2% (active).

With `CCOC(=O)c1c(NC(=O)c2cccc(C(F)(F)F)c2)sc2c3c(ccc12)OCN(C)C3`, the growth was -56.3% (active).

In the case of `C#C[C@]1(O)CC[C@H]2[C@@H]3CC=C4c5sc(N(C)c6ccccc6)nc5CC[C@]4(C)[C@H]3CC[C@@]21C`, the growth was 61.8% (inactive).

For the molecule `O=C(CSc1nc2ccccc2c(=O)n1-c1ccccc1)Nc1cccc(C(=O)/C=C/c2ccccc2Cl)c1`, the growth was 108% (inactive).

Regarding `COc1cc(/C=N/Nc2ccnc3cc(Cl)ccc23)cc(OC)c1O`, the growth was -44.6% (active).

As for `N#Cc1c(-c2cccs2)cc(-c2cnccn2)nc1SCC(=O)Nc1ccc(Br)cc1`, the growth was 107% (inactive).

Take `CC(Nc1c(C#N)cnc2ccc(-c3cnc(N)nc3)cc12)c1ccccc1` (stereo not given): the growth was 20.1% (inactive).

With `C=CCn1c(SCC(=O)Nc2ccc(C(=O)/C=C/c3ccc(Br)cc3)cc2)nnc1-c1c[nH]c2ccccc12`, the growth was 84.3% (inactive).

As to `C[C@H]1[C@H](C)CC[C@]2(COC(=O)c3cccnc3)CC[C@]3(C)C(=CC[C@@H]4[C@@]5(C)CCCNC(C)(C)[C@@H]5CC[C@]43C)[C@H]12`, the growth is 23.9% (inactive).

Take `Nc1ncc(-c2ccc3ncnc(NCc4ccccc4)c3c2)cn1`: the growth was 44.1% (inactive).

For `O=C1Nc2cc(Cl)ccc2/C1=C\c1ccc(OCc2ccc(Br)cc2F)cc1`, the growth is 66.2% (inactive).

Consider `C=CC(=O)N1CC=C(c2cc3c(N[C@H](C)c4ccccc4)ncnc3[nH]2)CC1`, for which the growth was 104% (inactive).

For the molecule `O=C(/C=C/c1ccc(Cl)c(Cl)c1)Nc1ncc(Cc2ccc(Cl)c(Cl)c2)s1`, the growth is 48.2% (inactive).

Consider `O=C(CN1CCOCC1)NNc1ncnc2ccccc12`, for which the growth was 53% (inactive).

On to `O=S(=O)(NCCNc1nccc(-n2cnc3ccccc32)n1)c1ccc(C(F)(F)F)cc1`, for which the growth was 73.8% (inactive).

With `NS(=O)(=O)c1ccc(Nc2nc(N/N=C/c3ccc4c(c3)OCO4)nc(Nc3ccccc3)n2)cc1`, the growth was 31.1% (inactive).
